# In PubChem BioAssay (EPA / NIEHS):
# Where “and” joins values, the source holds several entries; their conditions need not be identical. Equal entries are not always repeated. Where a structure was tested more than once in an assay, its records may differ in their call. Calls of active or inactive are those of the source. How the source made its calls: active means hit-call score of the fitted dose curve at least 0.9, where 1 is the maximum; inactive means score below 0.9.
# Target: Aryl hydrocarbon receptor (Homo sapiens) (UniProt P35869)
# Test: ATG_Ahr_CIS: Attagene CIS-FACTORIAL HepG2 Assay for human Aryl Hydrocarbon Receptor (Ahr) (AID 2282930)
# Settings: HepG2 AhR cis-factorial reporter transcription; actives raise or lower the signal
# Experimental: ATG_CIS is a cell-based, multiplexed-readout assay that uses HepG2, a human liver cell line, with measurements taken at 24 hours after chemical dosing in a 24-well plate.ATG_Ahr_CIS is one of 52 assay component(s) measured or calculated from the ATG_CIS assay. It is designed to make measurements of mRNA induction, a form of inducible reporter, as detected with fluorescence intensity signals by Reverse transcription polymerase chain reaction (RT-PCR) and Capillary electrophoresis technology.Data from the assay component ATG_Ahr_CIS was analyzed into 1 assay endpoint. This assay endpoint, ATG_Ahr_CIS, was analyzed with bidirectional fitting relative to DMSO as the negative control and baseline of activity. Using a type of inducible reporter, measures of mRNA for gain or loss-of-signal activity can be used to understand the reporter gene at the transcription factor-level as they relate to the gene AHR. Furthermore, this assay endpoint can be referred to as a primary readout, because this assay has produced multiple assay endpoints where this one serves a reporter gene function. To generalize the intended target to other relatable targets, this assay endpoint is annotated to the dna binding intended target family, where the subfamily is basic helix-loop-helix protein.
# Human liver HepG2 cells are transiently transfected with multiple reporter transcription units (MRTUs) in 6-well plates using FuGene 6 reagent (Roche; 3 ml FuGene/1 mg DNA). The MRTU constructs are regulated by a cis-regulating element (promoter). […] A major difference between the CIS and TRANS system is that in CIS activities of endogenous TFs are measured, whereas the TRANS assay evaluates changes in activities of exogenous, chimeric NR-Gal4 proteins. […] At the end of 24 hour incubation, total RNA was isolated using TriZol reagent (Invitrogen). The isolated RNA is then reverse-transcribed using oligo(dT) primer and Mo-MLV reverse transcriptase (Invitrogen) with DNAse I (Ambion) treatment for 30 min. The one-tenth of the produced cDNA was amplified by PCR using Taq DNA polymerase (Invitrogen) and two reporter sequence-specific primers. The PCR products were fluorescently labeled by primer extension with 6-arboxyfluorescein (6-FAM) 5'-labeled reporter sequence-specific primer (2 min at 95 C, 20 s at 68 C and 10 min at 72 C) and these products were digested with 5U of HpaI (New England Biolabs) for 2h at 37 C. […] The raw capillary electrophoresis data was processed using Attagraph software (Attagene).
# Sequence of Aryl hydrocarbon receptor (Homo sapiens) (P35869 whole entry, looked up): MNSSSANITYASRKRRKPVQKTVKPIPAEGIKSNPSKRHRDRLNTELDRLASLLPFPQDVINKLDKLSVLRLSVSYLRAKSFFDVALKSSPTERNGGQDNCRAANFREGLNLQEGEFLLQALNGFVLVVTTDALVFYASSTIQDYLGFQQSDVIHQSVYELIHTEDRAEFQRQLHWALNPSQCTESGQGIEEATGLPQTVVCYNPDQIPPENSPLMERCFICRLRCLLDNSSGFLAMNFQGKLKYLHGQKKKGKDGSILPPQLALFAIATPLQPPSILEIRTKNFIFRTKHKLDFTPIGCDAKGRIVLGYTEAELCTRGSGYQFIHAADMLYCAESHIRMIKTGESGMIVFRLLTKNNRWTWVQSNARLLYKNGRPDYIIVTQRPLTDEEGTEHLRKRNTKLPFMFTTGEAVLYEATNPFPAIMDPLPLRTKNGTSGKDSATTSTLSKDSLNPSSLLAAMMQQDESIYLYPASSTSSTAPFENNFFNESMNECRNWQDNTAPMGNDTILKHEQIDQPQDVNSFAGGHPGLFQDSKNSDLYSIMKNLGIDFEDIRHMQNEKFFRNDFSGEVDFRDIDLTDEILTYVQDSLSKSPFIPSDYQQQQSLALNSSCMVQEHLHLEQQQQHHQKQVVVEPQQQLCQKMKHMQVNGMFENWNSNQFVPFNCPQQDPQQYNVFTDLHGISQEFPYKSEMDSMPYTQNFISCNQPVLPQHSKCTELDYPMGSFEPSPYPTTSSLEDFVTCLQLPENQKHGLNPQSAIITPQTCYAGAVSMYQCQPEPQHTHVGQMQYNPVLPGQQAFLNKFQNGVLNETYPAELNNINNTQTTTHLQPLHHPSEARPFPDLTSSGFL
SMILES,outcome,AC50
CCC(=O)O[C@H]1CC[C@H]2[C@@H]3CCC4=CC(=O)CC[C@]4(C)[C@H]3CC[C@]12C,inactive,38.6 µM (active)
CC#Cc1cc(C)nc(Nc2ccccc2)n1,–,23 µM (active)
ClC1=C(Cl)[C@]2(Cl)[C@@H]3[C@@H]4C[C@@H]([C@H]5O[C@@H]45)[C@@H]3[C@@]1(Cl)C2(Cl)Cl,inactive,–
O=C(O)C(F)(F)C(F)(F)C(F)(F)C(F)(F)C(F)(F)C(F)(F)C(F)(F)C(F)(F)F,inactive,–
CO/C=C(/C(=O)OC)c1ccccc1COc1cccc(C(F)(F)F)n1,inactive,–
CN(C)c1nc(=O)n(C2CCCCC2)c(=O)n1C,inactive,–
Oc1ccc(C(c2ccc(O)cc2)(C(F)(F)F)C(F)(F)F)cc1,inactive,11.1 µM (active) and 5.94 µM (active) and 13.3 µM (active)
CCC(C)(CC)c1cc(NC(=O)c2c(OC)cccc2OC)on1,–,20.5 µM (active)
O=C(NC(=O)c1c(F)cccc1F)Nc1cc(Cl)c(OC(F)(F)C(F)F)c(Cl)c1,inactive,–
O=S(=O)(O)C(F)(F)C(F)(F)C(F)(F)C(F)(F)C(F)(F)C(F)(F)F,inactive,–
Cc1cccc(C)c1N,inactive,–
CCCN(CCC)N=O,inactive,–
Cc1ccccc1[N+](=O)[O-],inactive,–
C=CC(N)=O,inactive,–
O=C(O)C(F)(F)C(F)(F)C(F)(F)C(F)(F)C(F)(F)C(F)(F)C(F)(F)C(F)(F)C(F)(F)F,inactive,69.7 µM (active)
Cc1cc(O)ccc1Cl,inactive,–
CCCCCCCCOC(=O)c1ccccc1C(=O)OCCCCCCCC,inactive,–

SMILES,outcome,AC50
Cc1cccc([N+](=O)[O-])c1,inactive,–
CC(C)(c1ccccc1)c1ccc(O)cc1,inactive,–
OCC(O)CO,inactive,33.3 µM (active)
c1ccc(-c2ccccc2)cc1,inactive,–
C[C@]12CCC(=O)C=C1CC[C@@H]1[C@@H]2CC[C@]2(C)C(=O)CC[C@@H]12,inactive,49.8 µM (active)
CCOC(=O)C(O)(c1ccc(Cl)cc1)c1ccc(Cl)cc1,–,8.63 µM (active)
C=CC(=O)NCNC(=O)C=C,inactive,–
NS(=O)(=O)C(F)(F)C(F)(F)C(F)(F)C(F)(F)C(F)(F)C(F)(F)C(F)(F)C(F)(F)F,inactive,–
Cc1ccccc1O,inactive,–
O=C(NC(=O)c1cc(F)c(F)cc1Cl)Nc1cc(F)ccc1N1CCC(C(=O)O)CC1,inactive,–
CCOP(=S)(OCC)SCSC(C)(C)C,inactive,78.2 µM (active)
C1CC2OC2CC1C1CO1 (stereo not given),–,81.5 µM (active)
ClC(Cl)=C(c1ccc(Cl)cc1)c1ccc(Cl)cc1,inactive,19.8 µM (active) and 122 µM (active)
CCOCCOC(C)=O,inactive,–
O=C(O)C(F)(F)C(F)(F)C(F)(F)C(F)(F)C(F)(F)F,inactive,–
COS(=O)(=O)OC,inactive,–
